DAX1 inh-1 = inhibitors of human orphan nuclear receptor DAX1 (NR0B1) | P51843 | HEK293 Gal4-DAX1 luciferase reporter, luminescence | inhibition, % at 6.75 µM | hit rate 0.99% among 340,000;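 active = inhibition above the mean over all tested compounds plus 3 SD, cut at about 4.2% in these data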;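 also: inhibition shows as a rise in luminescence from relieved DAX1 repression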
Target sequence (P51843 207-470 limits assumed): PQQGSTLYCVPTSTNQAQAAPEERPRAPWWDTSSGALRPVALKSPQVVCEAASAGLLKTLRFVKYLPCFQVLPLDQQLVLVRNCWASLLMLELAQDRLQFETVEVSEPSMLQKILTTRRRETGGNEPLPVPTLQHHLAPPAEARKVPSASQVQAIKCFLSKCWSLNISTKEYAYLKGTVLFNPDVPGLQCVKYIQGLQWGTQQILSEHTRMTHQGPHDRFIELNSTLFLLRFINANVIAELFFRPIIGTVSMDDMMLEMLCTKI
hcDAF12 agonist = activates DAF-12 receptor from parasite H. contortus. HEK293 hcDAF-12 lit1-tk-luc reporter, luminescence; 0% DMSO, 100% Δ7-dafachronic acid. activation, % at 6.8 µM. hit rate 1.4% among 370,000. AID 652067;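 active = activation above the mean of all tested compounds plus 3 SD, cut at about 5.5% in these data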
DAX1 inh-2 = inhibitors of DAX1 repression of SF-1 activated StAR promoter; inhibition, % at 6.8 µM; hit rate 1.1% among 370,000; AID 652010; HEK293T StAR-luciferase reporter, SF-1/DAX-1 repression relief;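 active = inhibition above the mean over all tested compounds plus 3 SD, cut at about 3.6% in these data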;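 also: higher inhibition means more luminescence from relief of DAX-1 repression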
NR1D1 modulator = modulators of human Rev-erb alpha DNA binding; Rev-erbα–FITC-DNA binding, fluorescence polarization, 90 min; activity, % at 10 µM; hit rate 0.79% among 370,000;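 active = activity above about 14%, limit read from the data; passing the limit was not always enough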
ssDAF-12 act = activates DAF-12 receptor from parasite S. stercoralis | activation, % at 6.8 µM | HEK293 ssDAF-12/GRIP1 lit1-tk-luc reporter, luminescence; % of 3 µM dafachronic acid response | hit rate 1% among 370,000 | AID 652126;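 active = activation above the mean over all tested compounds plus 3 SD, cut at about 0.9% in these data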
hgDAF12 agonist = activates the H. glycines DAF-12 receptor ligand-binding domain; activation, % at 6.8 µM; HEK293 GAL4-hgDAF12 UAS-luciferase reporter, agonist luminescence; normalized to butyrate control; hit rate 1.8% among 370,000; AID 687014;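 active = activation above a cutoff set at the mean of all screened compounds plus 3 SD, cut at about 10% in these data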
LXR ag = LXR-beta agonism as hcDAF-12 counter-screen. shares compounds with hcDAF12 agonist. HEK293 Gal4-LXR tk-luc reporter, luminescence, 24 h; normalized: DMSO 0%, positive control 100%. activation, % at 6.8 µM. 3,400 tested, under 10 active. AID 743027;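 active = mean percent activation of the reporter above a cutoff set as the average over tested compounds plus their standard deviation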
Target sequence (P55055 whole entry, looked up, the tested form may be a part): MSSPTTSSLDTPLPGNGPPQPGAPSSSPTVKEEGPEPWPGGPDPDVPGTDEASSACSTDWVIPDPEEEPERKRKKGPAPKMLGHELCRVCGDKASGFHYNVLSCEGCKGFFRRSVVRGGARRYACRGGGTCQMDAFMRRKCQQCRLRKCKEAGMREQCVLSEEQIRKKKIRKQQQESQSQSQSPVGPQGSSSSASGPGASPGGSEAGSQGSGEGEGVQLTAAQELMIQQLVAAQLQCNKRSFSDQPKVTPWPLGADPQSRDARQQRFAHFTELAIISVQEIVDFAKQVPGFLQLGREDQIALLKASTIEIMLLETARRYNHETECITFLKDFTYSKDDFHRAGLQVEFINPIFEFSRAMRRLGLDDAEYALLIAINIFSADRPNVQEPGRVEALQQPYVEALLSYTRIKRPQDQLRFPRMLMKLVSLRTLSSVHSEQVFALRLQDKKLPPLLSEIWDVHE
hcDAF12 conf = confirmation of H. contortus DAF-12 agonists; activation, % at 6.8 µM; AID 743032; hit rate 61% among 3,400; shares compounds with hcDAF12 agonist; HEK293 hcDAF-12 lit1-tk-luc reporter, luminescence; % of Δ7-dafachronic acid response;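 active = mean activation across triplicate tests above the threshold derived from the earlier primary screen, cut at about 5.5% in these data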
Hits are given with their value. Most compounds without a hit are left out; they make up all but 4.8% or so of the library.

Results for CC1CCC2(CC1)CCC2NCc1ccc(Cl)c(Cl)c1 (stereo not given) ?
hcDAF12 agonist: inactive; NR1D1 modulator: inactive; ssDAF-12 act: inactive; hgDAF12 agonist: inactive

How did CCCCCCCCN1C(=O)[C@@H](CC(=O)N2CCCC2)C[C@@]2(C(=O)OC)C1=C[C@H](C(C)(C)C)O[C@@H]2C do in these assays?
hcDAF12 agonist: inactive; DAX1 inh-2: inactive; NR1D1 modulator: inactive; ssDAF-12 act: inactive; hgDAF12 agonist: inactive

How did Clc1ccccc1-c1cc2nc(NCCCn3ccnc3)ccn2n1 do in these assays?
hcDAF12 agonist: 7.2; DAX1 inh-2: inactive; NR1D1 modulator: inactive; ssDAF-12 act: inactive; hgDAF12 agonist: inactive; LXR ag: inactive; hcDAF12 conf: inactive

What do the screens show for `CCS(=O)(=O)Nc1c(C(=O)O)[nH]c2ccccc12`?
DAX1 inh-1: inactive; hcDAF12 agonist: 7.6; DAX1 inh-2: inactive; NR1D1 modulator: inactive; ssDAF-12 act: inactive; hgDAF12 agonist: inactive; LXR ag: inactive; hcDAF12 conf: inactive

What do the screens show for `Cc1sc2ncnc(N[C@@H](CCC(=O)O)C(=O)O)c2c1C`?
DAX1 inh-1: inactive; hcDAF12 agonist: inactive; DAX1 inh-2: inactive; NR1D1 modulator: inactive; ssDAF-12 act: inactive; hgDAF12 agonist: inactive

Results for O=C(O)c1ccccc1Nc1cccc(OCc2ccc3ccccc3n2)c1 ?
DAX1 inh-1: inactive; hcDAF12 agonist: 6.6; DAX1 inh-2: inactive; NR1D1 modulator: inactive; ssDAF-12 act: inactive; hgDAF12 agonist: inactive; LXR ag: inactive; hcDAF12 conf: inactive

What do the screens show for `Cc1ccc(C(=O)Nc2ccccc2C(=O)NC(CC(=O)O)C(=O)O)cc1` (stereo not given)?
DAX1 inh-1: inactive; hcDAF12 agonist: 7.0; DAX1 inh-2: inactive; NR1D1 modulator: inactive; ssDAF-12 act: inactive; hgDAF12 agonist: inactive; LXR ag: inactive; hcDAF12 conf: inactive

Results for N#Cc1c(F)cccc1N1CCC(C#N)CC1 ?
DAX1 inh-1: inactive; hcDAF12 agonist: inactive; DAX1 inh-2: inactive; NR1D1 modulator: inactive; ssDAF-12 act: inactive; hgDAF12 agonist: inactive

What do the screens show for `COc1ccc(C(=O)Nc2sc(C)c(C)c2CN2CC(C)OC(C)C2)cc1` (stereo not given)?
DAX1 inh-1: inactive; hcDAF12 agonist: 8.9; DAX1 inh-2: 3.9; NR1D1 modulator: inactive; ssDAF-12 act: inactive; hgDAF12 agonist: 10.7; LXR ag: inactive; hcDAF12 conf: inactive

What do the screens show for `C=CCNc1nc(NCCOC)c2sc(-c3ccccc3)cc2n1`?
hcDAF12 agonist: inactive; DAX1 inh-2: inactive; NR1D1 modulator: inactive; ssDAF-12 act: inactive; hgDAF12 agonist: inactive

Results for O=C(C=Cc1ccc(O)c(O)c1)NCC(=O)NC(Cc1ccccc1)C(=O)O (stereo not given) ?
hcDAF12 agonist: inactive; DAX1 inh-2: inactive; NR1D1 modulator: inactive; ssDAF-12 act: inactive; hgDAF12 agonist: inactive

What do the screens show for `Cc1ccc(NC(=O)c2noc3c2CCCCC3)cc1`?
DAX1 inh-1: inactive; hcDAF12 agonist: 10.3; DAX1 inh-2: inactive; NR1D1 modulator: inactive; ssDAF-12 act: 1.2; hgDAF12 agonist: 11.5; LXR ag: inactive; hcDAF12 conf: 8.2

What do the screens show for `COC(=O)C1CN(C2CCCC2)CCS(=O)(=O)N1Cc1ccc(OC)cc1` (stereo not given)?
hcDAF12 agonist: inactive; DAX1 inh-2: inactive; NR1D1 modulator: inactive; ssDAF-12 act: inactive; hgDAF12 agonist: inactive

Results for COc1ccc(C(=O)CC(C(=O)O)c2ccc(OC)c(OC)c2)cc1OC (stereo not given) ?
DAX1 inh-1: inactive; hcDAF12 agonist: inactive; DAX1 inh-2: inactive; NR1D1 modulator: inactive; ssDAF-12 act: inactive; hgDAF12 agonist: inactive

How did COCCNC(=O)c1c(N)[nH]c(C(=O)c2ccc(Br)cc2)c1-c1c(OC)ccc2ccccc12 do in these assays?
hcDAF12 agonist: inactive; NR1D1 modulator: inactive; ssDAF-12 act: inactive; hgDAF12 agonist: inactive

What do the screens show for `O=C(NC(=S)N1CCCc2ccccc21)c1ccccc1`?
DAX1 inh-1: inactive; hcDAF12 agonist: 8.3; DAX1 inh-2: inactive; NR1D1 modulator: inactive; ssDAF-12 act: inactive; hgDAF12 agonist: inactive; LXR ag: inactive; hcDAF12 conf: 9.2

How did C/C(CC(=O)Nc1ccccn1)=N\NC(=O)c1ccccc1O do in these assays?
DAX1 inh-1: inactive; hcDAF12 agonist: 10.6; DAX1 inh-2: inactive; NR1D1 modulator: inactive; ssDAF-12 act: 1.0; hgDAF12 agonist: inactive; LXR ag: inactive; hcDAF12 conf: 9.1

What do the screens show for `C=CCSc1cc(C)nc2c(-c3ccccc3)cnn12`?
DAX1 inh-1: 4.9; hcDAF12 agonist: 12.0; DAX1 inh-2: inactive; NR1D1 modulator: inactive; ssDAF-12 act: 2.9; hgDAF12 agonist: 12.3; LXR ag: inactive; hcDAF12 conf: 6.9

Results for O=C(OCc1cn(Cc2ccc(F)c(F)c2)nn1)N1CCCC1 ?
hcDAF12 agonist: inactive; DAX1 inh-2: inactive; NR1D1 modulator: inactive; ssDAF-12 act: inactive; hgDAF12 agonist: inactive

Results for N/C(=N\OC(=O)c1ccc(Cl)cc1Cl)c1ccccc1 ?
DAX1 inh-1: inactive; hcDAF12 agonist: 7.3; DAX1 inh-2: inactive; NR1D1 modulator: inactive; ssDAF-12 act: inactive; hgDAF12 agonist: inactive; LXR ag: inactive; hcDAF12 conf: 25.1

How did CC(Sc1c[nH]c2ccccc12)C(=O)O (stereo not given) do in these assays?
DAX1 inh-1: inactive; hcDAF12 agonist: 8.5; DAX1 inh-2: inactive; NR1D1 modulator: inactive; ssDAF-12 act: inactive; hgDAF12 agonist: inactive; LXR ag: inactive; hcDAF12 conf: inactive

What do the screens show for `C[n+]1ccc(/C=C/c2ccc(Br)cc2)cc1`?
DAX1 inh-1: inactive; hcDAF12 agonist: inactive; DAX1 inh-2: inactive; NR1D1 modulator: inactive; ssDAF-12 act: inactive; hgDAF12 agonist: inactive

How did N/C(=N\OC(=O)c1ccccc1Cl)c1ccc(Cl)cc1 do in these assays?
DAX1 inh-1: inactive; hcDAF12 agonist: 9.1; DAX1 inh-2: inactive; NR1D1 modulator: inactive; ssDAF-12 act: 1.5; hgDAF12 agonist: inactive; LXR ag: inactive; hcDAF12 conf: 14.7

What do the screens show for `O=C(CCCCCn1c(=S)[nH]c2cc3c(cc2c1=O)OCO3)N1CCN(c2ccccc2)CC1`?
DAX1 inh-1: inactive; hcDAF12 agonist: 6.8; DAX1 inh-2: inactive; NR1D1 modulator: inactive; ssDAF-12 act: inactive; hgDAF12 agonist: inactive; LXR ag: inactive; hcDAF12 conf: inactive

How did O=C(NCC1(c2ccccc2)CCOCC1)c1ccc(Br)o1 do in these assays?
DAX1 inh-1: inactive; hcDAF12 agonist: inactive; DAX1 inh-2: inactive; NR1D1 modulator: inactive; ssDAF-12 act: inactive; hgDAF12 agonist: inactive

Source: PubChem (several laboratories)
